Active and inactive are the calls of the source.

Consider five compounds from PubChem BioAssay.

One experiment deals with Albumin (Bos taurus) (UniProt P02769). The experiment can be described thus: bovine serum albumin binders on microarray, profiling panel, artefact control for SMM control protein annotation, biochemical, small-molecule microarray, Alexa647 label, 635/667 nm fluorescence (AID 1118).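 Further: score merges 667 nm emission intensity and signal-to-noise per printed compound spot.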 As to conditions: BSA-A647 binding, fluorescence 635 nm, higher = more signal.
Experiment [1] in a line: small-molecule microarray binders of probe aXIP, primary screen, biochemical, NeuroSMM set, 635/667 nm fluorescence (AID 1119).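 Further: probe is the protein aXip251-270 applied at 1 µg/mL to compound-printed slides; binding of probe to printed compounds measured as 667 nm fluorescence plus signal to noise.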 Conditions: higher = more signal, called active from +8 up or from −8 down.
Experiment [2] in a line: small-molecule binders of probe aNOTCH3, primary screen, biochemical, small-molecule microarray, 635/667 nm fluorescence (AID 1120).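 Further: probe is a biotin-tagged antibody raised against NOTCH3 rather than NOTCH3 protein; score merges spot fluorescence near 667 nm with spot signal to noise.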 Conditions: higher = more signal.
The nature of experiment [3]: small-molecule binders of probe aNOTCH2, primary screen, biochemical, small-molecule microarray, 635/667 nm fluorescence (AID 1121).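 Further: score merges feature fluorescence read at 667 nm with its signal to noise.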 As to conditions: higher = more signal.
Experiment [4] deals with Carbonic anhydrase 2 (Homo sapiens) (UniProt P00918). The experiment is described as follows: CAII small-molecule binders, profiling panel, biochemical, small-molecule microarray, Alexa647-labelled CAII (AID 1122). Conditions: CAII-A647 binding fluorescence, higher = more signal.
Experiment [5] is described as follows: COS7 lysate on small-molecule microarray, probe aHis, 635 nm (AID 1123).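 Further: z-score combines 667nm fluorescence intensity with signal-to-noise per printed compound spot.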 As to conditions: COS7 cell lysate, fluorescence, higher = more signal.
The nature of experiment [6]: compound binding in COS7 lysate, probe aLAP1, primary screen, cell lysate, small-molecule microarray (AID 1124).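 Further: lysate comes from COS7 cells expressing LAP1 and is applied at 0.3 µg/mL; score merges spot fluorescence near 667 nm with signal-to-noise over triplicate slides.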 As to conditions: probe aLAP1, fluorescence, higher = more signal.
Another experiment deals with Sam68 (KHDRBS1). The experiment can be described thus: Sam68 small-molecule binders, primary screen, biochemical, small-molecule microarray, 635 nm fluorescence (AID 1125).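 Further: score merges 667 nm channel intensity with signal to noise over triplicate slides.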 As to conditions: small-molecule microarray binding, higher = more signal.
Experiment [7] relates to Chordin-like protein 2 (CHRDL2). The experiment is described as follows: CHRDL2 small-molecule binders, primary screen, biochemical, small-molecule microarray, 635 nm fluorescence (AID 1126).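 Further: printed compound slides probed with Chrdl2 protein at 4 µg/mL for 1 h at 4 C; score merges 667 nm emission intensity with signal to noise over three replicate slides.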 Conditions: small-molecule microarray binding, fluorescence 635 nm; higher = more signal.
Experiment [8] concerns the target Concanavalin-A (Canavalia ensiformis) (UniProt P02866). The experiment can be described thus: ConA small-molecule binders, primary screen, artefact control for SMM control protein annotation, biochemical, small-molecule microarray, Alexa647 label, 635 nm (AID 1127).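 Further: z combines 667 nm emission intensity with signal-to-noise across three replicate slides.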 As to conditions: ConA-A647 binding fluorescence, higher = more signal.
Experiment [9] in a line: anti-His antibody binders, primary screen, artefact control for SMM control protein annotation, biochemical, small-molecule microarray, 635 nm fluorescence (AID 1128).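 Further: score merges feature fluorescence with signal-to-noise for each printed compound spot.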 As to conditions: anti-His Alexa647 antibody binding, higher = more signal.
For experiment [10], the system named is Human papillomavirus type 1a E7 protein (residues 1-88). The experiment is described as follows: HPV1a E7 small-molecule binders, primary screen, biochemical, small-molecule microarray, residues 1-88, 635 nm (AID 1129). As to conditions: small-molecule microarray binding, fluorescence 635 nm; higher = more signal.
Experiment [11] deals with Focal adhesion kinase 1 (Homo sapiens) (UniProt Q05397). The experiment can be described thus: small-molecule microarray binders of FAK, primary screen, biochemical, 635/667 nm fluorescence, BSA, DTT (AID 1130).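 Further: composite of spot emission at 667 nm and signal to noise over triplicate slides.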 Conditions: PTK2 binding, 635 nm fluorescence, higher = more signal.
Experiment [12] relates to Fibrinogen (Alexa647-labelled). The experiment can be described thus: fibrinogen binders on compound microarrays, profiling panel, artefact control for SMM control-protein annotation, biochemical, small-molecule microarray, 635/667 nm fluorescence (AID 1131).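 Further: z-score merges 667 nm fluorescence with per-spot signal-to-noise over triplicate slides.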 As to conditions: fibrinogen-A647 binding fluorescence, higher = more signal.
The target of experiment [13] is Follistatin (Homo sapiens) (UniProt P19883). The experiment is described as follows: follistatin binders on small-molecule microarrays, primary screen, biochemical, small-molecule microarray, 635/667 nm fluorescence (AID 1132). As to conditions: FST binding, 635 nm fluorescence, higher = more signal.
The target in experiment [14] is Fibroblast growth factor 2 (Homo sapiens) (UniProt P09038). The experiment is described as follows: FGF2 binders on small-molecule microarrays, primary screen, biochemical, small-molecule microarray, 635/667 nm fluorescence (AID 1133). As to conditions: small-molecule microarray binding, FGF2, fluorescence 635/667; higher = more signal.
Experiment [15] can be described thus: mitochondrial membrane potential change in A549 cells, profiling panel, cell-based, JC-1 fluorescence, basal, 24 h, 100 nL (AID 1138).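 Further: A549 lung adenocarcinoma cells under basal conditions with no added stimulus; test concentration not given here.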 Conditions: higher = more signal.
For another experiment, the system named is Lefty1. The experiment is described as follows: Lefty1 binders on small-molecule microarrays, primary screen, biochemical, small-molecule microarray, 635/667 nm fluorescence (AID 1139). As to conditions: small-molecule microarray binding, fluorescence 635/667; higher = more signal.
Experiment [16] deals with wheat germ agglutinin (Triticum aestivum), Alexa647-labelled. The experiment can be described thus: wheat germ agglutinin binders on compound microarrays, profiling panel, artefact control for SMM control-protein annotation, biochemical, small-molecule microarray, 635/667 nm fluorescence (AID 1140).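 Further: score merges 667 nm feature emission with signal to noise over triplicate slides.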 As to conditions: WGA-A647 binding, 635 nm fluorescence, higher = more signal.

The target of experiment [17] is Luciferin 4-monooxygenase (Photinus pyralis) (UniProt P08659). The experiment is described as follows: firefly luciferase enzyme inhibitors, primary screen, biochemical, luminescence, purified enzyme, 2006 set (AID 1141).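 Further: cell-free assay with purified firefly luciferase at 100 ng per well in PBS; test concentration not given here.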 Conditions: SteadyGlo luminescence, 30 min, higher = more signal, called active from +8 up or from −8 down.
Sequence of Luciferin 4-monooxygenase (Photinus pyralis) (P08659 whole entry, looked up): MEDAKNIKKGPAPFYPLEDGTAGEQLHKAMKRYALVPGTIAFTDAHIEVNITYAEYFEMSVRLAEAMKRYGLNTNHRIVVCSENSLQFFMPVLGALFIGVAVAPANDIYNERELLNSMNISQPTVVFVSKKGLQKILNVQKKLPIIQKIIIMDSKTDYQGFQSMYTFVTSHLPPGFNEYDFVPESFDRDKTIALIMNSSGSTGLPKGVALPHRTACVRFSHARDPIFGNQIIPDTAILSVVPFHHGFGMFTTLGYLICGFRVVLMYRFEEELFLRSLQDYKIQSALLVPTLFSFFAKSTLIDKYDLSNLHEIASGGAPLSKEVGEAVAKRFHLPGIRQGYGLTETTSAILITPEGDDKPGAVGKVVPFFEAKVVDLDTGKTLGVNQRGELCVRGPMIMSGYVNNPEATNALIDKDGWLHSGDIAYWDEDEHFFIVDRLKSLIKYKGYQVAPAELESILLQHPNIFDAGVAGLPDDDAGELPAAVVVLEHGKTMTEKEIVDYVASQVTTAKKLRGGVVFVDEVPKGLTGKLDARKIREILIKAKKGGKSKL

Sequence of Focal adhesion kinase 1 (Homo sapiens) (Q05397 whole entry, looked up): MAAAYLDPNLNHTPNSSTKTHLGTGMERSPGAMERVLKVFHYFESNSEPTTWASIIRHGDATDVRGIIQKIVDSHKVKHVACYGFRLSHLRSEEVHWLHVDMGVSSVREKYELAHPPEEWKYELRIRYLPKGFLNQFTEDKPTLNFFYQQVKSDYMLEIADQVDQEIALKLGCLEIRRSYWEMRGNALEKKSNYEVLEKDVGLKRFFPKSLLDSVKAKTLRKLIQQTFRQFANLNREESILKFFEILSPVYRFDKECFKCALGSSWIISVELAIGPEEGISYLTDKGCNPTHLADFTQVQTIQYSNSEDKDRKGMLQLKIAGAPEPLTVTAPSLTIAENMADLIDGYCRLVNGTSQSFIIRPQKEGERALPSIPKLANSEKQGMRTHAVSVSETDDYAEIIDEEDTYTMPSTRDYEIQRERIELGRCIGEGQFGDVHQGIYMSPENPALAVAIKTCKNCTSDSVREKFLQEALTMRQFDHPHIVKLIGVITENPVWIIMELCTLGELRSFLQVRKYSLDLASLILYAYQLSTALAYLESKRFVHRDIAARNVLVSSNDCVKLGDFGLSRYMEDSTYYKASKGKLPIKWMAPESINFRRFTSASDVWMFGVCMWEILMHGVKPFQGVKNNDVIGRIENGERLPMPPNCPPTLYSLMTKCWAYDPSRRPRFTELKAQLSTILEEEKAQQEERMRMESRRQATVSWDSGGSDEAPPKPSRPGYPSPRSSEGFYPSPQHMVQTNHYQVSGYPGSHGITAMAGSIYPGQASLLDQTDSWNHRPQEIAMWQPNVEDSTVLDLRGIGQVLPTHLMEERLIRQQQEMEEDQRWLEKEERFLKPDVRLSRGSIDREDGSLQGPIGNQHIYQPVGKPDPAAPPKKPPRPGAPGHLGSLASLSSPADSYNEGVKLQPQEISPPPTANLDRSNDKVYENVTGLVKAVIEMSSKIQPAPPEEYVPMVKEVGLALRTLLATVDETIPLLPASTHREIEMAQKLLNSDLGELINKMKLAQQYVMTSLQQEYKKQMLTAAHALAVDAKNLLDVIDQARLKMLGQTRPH
Sequence of Albumin (Bos taurus) (P02769 whole entry, looked up): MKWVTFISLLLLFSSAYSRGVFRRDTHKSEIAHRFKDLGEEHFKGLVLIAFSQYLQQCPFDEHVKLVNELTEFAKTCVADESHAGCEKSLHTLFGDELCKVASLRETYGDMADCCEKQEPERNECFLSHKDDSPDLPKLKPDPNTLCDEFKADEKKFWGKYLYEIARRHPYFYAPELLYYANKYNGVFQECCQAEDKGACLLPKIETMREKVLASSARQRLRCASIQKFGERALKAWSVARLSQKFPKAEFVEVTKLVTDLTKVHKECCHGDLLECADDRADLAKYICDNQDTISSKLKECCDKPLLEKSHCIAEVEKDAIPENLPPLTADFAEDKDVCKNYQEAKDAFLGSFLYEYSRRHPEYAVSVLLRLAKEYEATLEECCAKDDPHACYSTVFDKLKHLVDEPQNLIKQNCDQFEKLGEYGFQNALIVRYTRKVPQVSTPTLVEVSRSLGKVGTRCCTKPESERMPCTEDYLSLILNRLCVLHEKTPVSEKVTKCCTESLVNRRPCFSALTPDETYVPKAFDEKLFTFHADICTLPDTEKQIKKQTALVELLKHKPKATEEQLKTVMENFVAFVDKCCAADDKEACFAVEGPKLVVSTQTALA
Sequence of Follistatin (Homo sapiens) (P19883 whole entry, looked up): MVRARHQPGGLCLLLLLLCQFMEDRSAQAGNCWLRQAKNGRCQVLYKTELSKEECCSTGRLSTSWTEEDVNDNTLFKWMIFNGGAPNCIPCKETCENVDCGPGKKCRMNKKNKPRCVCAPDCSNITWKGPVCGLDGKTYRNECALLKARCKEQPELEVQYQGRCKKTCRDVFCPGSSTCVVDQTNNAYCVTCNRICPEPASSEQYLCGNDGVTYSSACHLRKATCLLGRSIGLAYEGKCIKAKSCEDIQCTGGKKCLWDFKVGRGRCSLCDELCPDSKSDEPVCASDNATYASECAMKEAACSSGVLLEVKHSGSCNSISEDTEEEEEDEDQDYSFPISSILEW
Sequence of Concanavalin-A (Canavalia ensiformis) (P02866 whole entry, looked up): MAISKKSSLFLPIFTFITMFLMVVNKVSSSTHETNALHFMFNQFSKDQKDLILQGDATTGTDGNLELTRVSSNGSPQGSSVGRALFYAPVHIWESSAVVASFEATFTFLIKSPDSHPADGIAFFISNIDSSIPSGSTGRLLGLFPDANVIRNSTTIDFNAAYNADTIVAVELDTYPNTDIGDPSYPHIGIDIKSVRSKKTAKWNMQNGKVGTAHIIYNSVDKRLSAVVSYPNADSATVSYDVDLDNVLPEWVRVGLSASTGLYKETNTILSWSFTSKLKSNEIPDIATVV
Sequence of Fibroblast growth factor 2 (Homo sapiens) (P09038 whole entry, looked up): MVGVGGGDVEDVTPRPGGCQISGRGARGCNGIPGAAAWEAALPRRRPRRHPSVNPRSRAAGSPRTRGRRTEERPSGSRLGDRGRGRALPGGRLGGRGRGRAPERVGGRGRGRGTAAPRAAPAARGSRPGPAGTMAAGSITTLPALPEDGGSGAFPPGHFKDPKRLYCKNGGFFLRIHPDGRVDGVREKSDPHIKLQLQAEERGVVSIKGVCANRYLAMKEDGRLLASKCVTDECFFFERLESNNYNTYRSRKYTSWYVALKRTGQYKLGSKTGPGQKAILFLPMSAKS

With `CCCC[C@@H]1C[C@H]1[C@@H](NC(=O)c1ccccc1)c1ccccc1C(F)(F)F`, the composite z-score with Albumin (Bos taurus) was determined as 1.01; in experiment [2] it was 0.0493; in [3] it was 0.0116; in experiment [4], 0.412; in experiment [5], 3.03; in [6], 0.13. Further, the composite z-score in the experiment with Sam68 (KHDRBS1) was 1.14; in experiment [7] it was 0.377; in experiment [8], 1.17; in experiment [9], 0.412; in [10], 1.22; in experiment [11] it was 0.826. Besides, the composite z-score is 1.03 in [12]; 0.243 in experiment [13]; -0.113 in [14]; -0.826 in the experiment with Lefty1; 1.17 in experiment [16]. In addition, in [1], the composite Z-score is -0.814 (inactive). For the same compound, the results for the z-score in experiment [15] and in experiment [17] were 0.294 and 1.31 (inactive), respectively.

Consider `C=CCOC(=O)[C@@H]1[C@H]2C(=O)O[C@H](c3ccccc3)[C@H](c3ccccc3)N2[C@H](c2ccc(OCCOC(=O)[C@H]3C[C@H]4C(=O)N5CCC[C@H]5C(=O)N4[C@H]3c3ccc(O)cc3)cc2)[C@@]12C(=O)Nc1ccccc12`, for which the composite z-score with Albumin (Bos taurus) is -0.876; in [2], -0.125; in experiment [3] it was -0.185; in [4], 0.252; in [5], 1.12; in experiment [6] it was 0.333. In addition, the composite z-score turned out to be 1.27 with Sam68 (KHDRBS1); 0.95 in experiment [7]; 1.19 in experiment [8]; 0.912 in experiment [9]; 1.2 in experiment [10]; 0.782 in [11]. The composite z-score in experiment [12] was 0.81; in [13], 1.37; in [14] it was 1.58; in the experiment on Lefty1, 0.872; in [16] it was 0.93. In [1], the composite Z-score was 0.223 (inactive). The z-score in experiment [15] was -1.47; in [17] it was -0.803 (inactive).

On to `O=C1O[C@@H](c2ccccc2)[C@@H](c2ccccc2)N2[C@@H](c3ccc(O)cc3)[C@]3(C(=O)Nc4ccc(C#CC5(O)CCCCCC5)cc43)[C@@H](C(=O)Nc3nc4ccccc4s3)[C@H]12`, for which the composite z-score with Albumin (Bos taurus) was 0.839; in [2], 0.173; in experiment [3], 0.0943; in experiment [4], 0.0181; in experiment [5], 1.95; in experiment [6], 0.807. The composite z-score in the experiment on Sam68 (KHDRBS1) worked out at 1.35; in experiment [7], 0.896; in [8] it was 1.08; in experiment [9], 1.87; in experiment [10] it was 1.22; in experiment [11], 0.706. Further, the composite z-score in [12] turned out to be 0.886; in experiment [13], 1.37; in [14] it was 1.21; in the experiment on Lefty1 it was 1.53; in [16], 1.26. In addition, the composite Z-score in experiment [1] was 0.751 (inactive). Also, the z-score in experiment [15] is -0.901; in [17], -1.4 (inactive).

Consider `CC1=C([C@H](O)CCc2ccccc2)[C@H](CO)[C@@H]2C(=O)N(Cc3ccccc3)C(=O)[C@@H]2C1`, for which the composite z-score is 0.427 with Albumin (Bos taurus); 0.0349 in experiment [2]; -0.117 in experiment [3]; 0.347 in [4]; 0.307 in experiment [5]; -0.222 in experiment [6]. Also, the composite z-score in the experiment on Sam68 (KHDRBS1) was -0.364; in [7] it was -0.0449; in [8], 1.13; in experiment [9], 0.635; in experiment [10], 0.0269; in experiment [11], 0.194. The composite z-score in [12] came out at 0.962; in experiment [13], 0.738; in experiment [14], 0.113; in the experiment with Lefty1, 0.388; in experiment [16] it was 0.313. In experiment [1], the composite Z-score was 0.39 (inactive). The z-score is 0.901 in experiment [15] and 0.215 (inactive) in experiment [17].

On to `C=CCC(OC(C)=O)[C@@H]1[C@@H](N(Cc2cccc3ccccc23)C(=O)c2ccc(C)cc2)c2cc(OCCCO)ccc2N1C(=O)c1ccc(-c2ccccc2)cc1` (stereo not given in full), for which the composite z-score in the experiment with Albumin (Bos taurus) was -0.0575; in [2], 0.102; in [3], -0.0398; in experiment [4], 0.507; in [5], 0.143; in experiment [6], -0.105. Besides, the composite z-score in the experiment on Sam68 (KHDRBS1) was -0.087; in experiment [7], 0.114; in [8], -0.227; in [9], -0.215; in experiment [10], -0.0588; in experiment [11], -0.0095. In addition, the composite z-score in experiment [12] is -0.5; in [13], 0.679; in experiment [14] it was 0.26; with Lefty1 it was -0.0451; in [16], -0.285. The composite Z-score in experiment [1] is -0.0961 (inactive). In addition, the z-score was 2.6 in experiment [15] and -1.18 (inactive) in experiment [17].
